“And” between values parts separate entries of the source, which are not always exact repeats. Equal values may be shown once. Records with an inconclusive call do not appear. The source made the active and inactive calls. Unless noted, calls follow the shape of the dose curve; as a rule, active = well fitted curve in the direction sought with a large enough effect; inconclusive = small, poorly fitted or top-dose-only effect, or another doubt; inactive = no such curve, though single readings can be large; an effect the other way counts as inactive or inconclusive.
What was measured:
[1] = MultiTox-Fluor Cytotoxicity Assay - LYMP1-001 - Live Cells (AID 947);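 also: 0% = DMSO only and full inhibition = tetraoctylammonium bromide control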
[2] = Cell Viability - LYMP1-002 - Assay at 16 hr (AID 948);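 also: 0% = DMSO alone and full effect = 92 µM tetraoctylammonium bromide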
How it was run: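 Acute cytotoxicity is scored as a concentration-dependent fall in intracellular ATP in a human lymphoblastoid line (LYMP1-002) after 16 hr compound exposure at 37 C, measured by luciferase luminescence.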

[3] = Cell Viability - LYMP2-003 (AID 965);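 also: cells exposed to compounds for 24 h before reading; 0% = DMSO only and full effect = 92 µM tetraoctylammonium bromide; nearly all actives have a fitted effect of over 50% in size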
How it was run: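 Acute cytotoxicity is scored as a concentration-dependent drop in intracellular ATP, measured by luciferase luminescence in human lymphoblastoid cells treated for 24 hours at 37 C. AC50 values derive from Hill-equation modelling.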

[4] = Cell Viability - LYMP2-008 (AID 980); also: % is scaled to controls: 0 for no effect and ±100 for the full control effect; nearly all actives have a fitted effect of over 60% in size
How it was run: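 Measured: ATP-dependent luminescence, proportional to viable cell number, in human lymphoblastoid cells treated 24 hr with compound in complete culture medium. Values are AC50s from Hill-equation modelling of qHTS titrations.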

[5] = Cell Viability - LYMP1-002 - Assay at 24 hr (AID 993); also: % is scaled to controls: 0 for no effect and ±100 for the full control effect
How it was run: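 Viability was judged from intracellular ATP using a luciferase read-out, following a 24-hour compound incubation at 37 C of lymphoblastoid cells seeded at 2500 per well. Concentration-response data were fitted to the Hill equation for AC50.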

[6] = biological target: Bile acid receptor (Homo sapiens) (UniProt Q96RI1); assay: qHTS assay for small molecule antagonists of farnesoid X receptor signaling (AID 588526; calls by dose curve; also: % is scaled to controls: 0 for no effect and ±100 for the full control effect)
How it was run: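 Concentration-response titrations were fitted to the Hill equation for half-maximal inhibition and maximal response, with data normalised to 50 uM chenodeoxycholic acid and DMSO control wells. Cells: FXR-UAS-bla HEK293T, dialyzed FBS.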

[7] = biological target: Glucocorticoid receptor (Homo sapiens) (UniProt P04150); assay: qHTS assay for small molecule agonists of glucocorticoid receptor signaling (AID 588532; active = well fitted curve in the direction sought with a large enough effect in the signal ratio, with a control signal flat; the % refers to the signal ratio;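 also: 100% = dexamethasone at 0.1 µM and 0% = DMSO only wells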); conditions: HeLa MMTV-bla, beta-lactamase ratio, agonist, 18 h; stronger effect = higher value; percent of dexamethasone control, DMSO zero
How it was run: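 MMTV-bla HeLa, beta-lactamase reporter; medium with 1% charcoal/dextran-stripped FBS; cpds up to 92 uM, 18 h, 37 C; CCF4 readout 460/530 nm; Hill fit → EC50, efficacy vs 0.1 uM dexamethasone = 100%.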

[8] = biological target: Glucocorticoid receptor (Homo sapiens) (UniProt P04150); assay: qHTS assay for small molecule antagonists of glucocorticoid receptor signaling (AID 588533; active = well fitted inhibition curve with a large enough effect in the signal ratio, with a control signal flat, not every such curve was filed as active; the % refers to the signal ratio;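 also: cells stimulated with 2 nM dexamethasone as agonist; % is scaled to controls: 0 for no effect and ±100 for the full control effect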)
How it was run: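 Antagonist-mode qHTS: compound titrations added to GRE-bla HeLa cells, then dexamethasone 2 nM final; 18 h, 37 C. CCF4 FRET fluorescence normalized to dexamethasone and DMSO; IC50 from Hill fit.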

[9] = biological target: Peroxisome proliferator-activated receptor delta (Homo sapiens) (UniProt Q03181); assay: qHTS assay for small molecule agonists of peroxisome proliferator-activated receptor delta signaling (AID 588534; calls by dose curve;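 also: 0% = DMSO basal wells and 100% = positive control agonist at 10 µM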)
How it was run: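 EC50 and efficacy values derive from Hill fits of a concentration series in a beta-lactamase reporter cell assay. Exposure is 18 hrs at 37 C, with CCF4 fluorescence as the readout.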

[10] = qHTS assay for small molecule antagonists of peroxisome proliferator-activated receptor delta signaling (AID 588535; active = well fitted inhibition curve with a large enough effect in the signal ratio, with a control signal flat, not every such curve was filed as active; the % refers to the signal ratio;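 as to max response: cells co-treated with a PPAR-delta agonist as stimulator during compound exposure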); conditions: HEK293T PPARd-UAS-bla, beta-lactamase FRET ratio, 18 h; 460 nm channel
How it was run: (§1)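 Compounds tested in titration on PPAR-delta-UAS-bla HEK293T cells grown in charcoal/dextran-stripped serum (2%); beta-lactamase activity read via CCF4 emission at 460 and 530 nm.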

[11] = biological target: Peroxisome proliferator-activated receptor delta (Homo sapiens) (UniProt Q03181); assay: as above
How it was run: as §1

[12] = biological target: Thyroid hormone receptor beta (Homo sapiens) (UniProt P10828); assay: qHTS assay for small molecule antagonists of thyroid hormone receptor beta signaling (AID 588547; active = well fitted inhibition curve with a large enough effect in the signal ratio, with a control signal flat, not every such curve was filed as active; the % refers to the signal ratio;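 also: cells stimulated with 0.4 nM T3 agonist during compound exposure; series mostly up to about 77 µM; % is scaled to controls: 0 for no effect and ±100 for the full control effect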); conditions: TR-UAS-bla HEK293, beta-lactamase ratio, antagonist mode, 18 h
How it was run: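 TR-UAS-bla GripTite HEK293 cells in 2% charcoal/dextran FBS medium were preincubated 4 h at 37 C, given compound (0.59 nM to 92 uM) plus 0.4 nM T3 (final) for 18 h, then CCF4 for 2 h at RT; Hill fit gave IC50.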

[13] = qHTS assay for small molecule agonists of the antioxidant response element (ARE) signaling pathway (AID 651741; active = well fitted activation curve with a large enough effect in the signal ratio; the % refers to the signal ratio; also: potency is read from the fitted curve at half-maximal effect; as to activation: % of control where 0% means no effect)
How it was run: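 Beta-lactamase reporter expression driven by the antioxidant response element in HepG2 cells was detected by fluorescence with LiveBLAzer B/G FRET substrate (2 h, room temperature) following 16 h compound treatment at 37 C.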

[14] = qHTS assay for small molecule activators of the p53 signaling pathway (AID 651743; active = well fitted activation curve with a large enough effect in the signal ratio, not every such curve was filed as active; the % refers to the signal ratio; also: potency is read from the fitted curve at half-maximal effect; as to activation: series mostly up to about 92 µM; % of control where 0% means no effect); conditions: HCT-116 p53RE-bla, beta-lactamase FRET ratio, 16 h; activation: stronger effect = higher value
How it was run: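 Here HCT-116 cells with an integrated p53-responsive beta-lactamase gene were incubated with compounds (16 hours, 37 C) after a 5-hour plating period; beta-lactamase activity was detected as fluorescence intensity via B/G FRET substrate.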

[15] = qHTS assay for small molecule activators of the nuclear factor-kappa B (NF-kB) signaling pathway (AID 651749; active = well fitted activation curve with a large enough effect in the signal ratio; the % refers to the signal ratio; also: series mostly up to about 77 µM; % of control where 0% means no effect); conditions: NF-kB-bla ME-180 cells, beta-lactamase FRET ratio, 16 h; stronger effect = higher value
How it was run: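 Beta-lactamase reporter expression, controlled by NF-kB response elements in ME-180 cells, was quantified fluorometrically via FRET disruption; cells at 2,000/well had been incubated with 23 nL test compound for 16 hr.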

[16] = qHTS assay for small molecule disruptors of the mitochondrial membrane potential - 5 hr assay (AID 651755; calls by dose curve; also: % is scaled to controls: 0 for no effect and ±100 for the full control effect; nearly all actives have a fitted effect of over 40% in size)
How it was run: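 Seed HepG2 overnight, add compound, incubate 5 hr at 37C and 5% CO2, stain 30 min with Mito-MPS, then measure monomer (490/535 nm) and aggregate (540/590 nm) fluorescence.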

[17] = Cell Viability - LYMP2-005 (AID 967);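 also: series mostly up to about 92 µM; plate controls were DMSO only for no effect and 92 µM tetraoctylammonium bromide control for full effect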
How it was run: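 qHTS viability screen in LYMP2-005 cells: 24 h at 37 C with compound, ATP luminescence via CellTiter-Glo, AC50 from Hill curves.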

[18] = biological target: Peroxisome proliferator-activated receptor gamma (Homo sapiens) (UniProt P37231); assay: qHTS assay for small molecule antagonists of peroxisome proliferator-activated receptor gamma signaling (AID 588537; active = well fitted inhibition curve with a large enough effect in the signal ratio, with a control signal flat, not every such curve was filed as active; the % refers to the signal ratio;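 also: reporter cells co-stimulated with 50 nM rosiglitazone agonist during compound treatment; % of control where 0% means no effect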)
How it was run: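 HEK293 cells, PPAR-gamma-UAS-bla, 3000/well. Pre-incubation 6-6.5 h, 37 C. Compound titration with rosiglitazone 50 nM final, 16 h. CCF4 dye, 2 h RT, dual-emission fluorescence.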

[19] = qHTS assay for small molecule disruptors of the mitochondrial membrane potential - 1 hr assay (AID 651754; calls by dose curve; also: % is scaled to controls: 0 for no effect and ±100 for the full control effect; nearly all actives have a fitted effect of over 35% in size)
How it was run: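 In this qHTS format, a 1 hr compound treatment of HepG2 cells precedes Mito-MPS staining, and membrane potential is judged from aggregate (red) against monomer (green) fluorescence intensity.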

[20] = biological target: Estrogen receptor (Homo sapiens) (UniProt P03372); assay: qHTS assay for small molecule antagonists of estrogen receptor alpha signaling (AID 588513; active = well fitted curve in the direction sought with a large enough effect in the signal ratio, with a control signal flat, not every such curve was filed as active; the % refers to the signal ratio; also: % is scaled to controls: 0 for no effect and ±100 for the full control effect)
How it was run: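 Cells were plated at 5000/well and incubated 4 h at 37 C. Compounds were added as 1:2 dilution series, duplicates. 17-beta-estradiol (0.5nM final) was added for 18 h before CCF4 detection.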

Glucocorticoid receptor (Homo sapiens), sequence (P04150 whole entry, looked up): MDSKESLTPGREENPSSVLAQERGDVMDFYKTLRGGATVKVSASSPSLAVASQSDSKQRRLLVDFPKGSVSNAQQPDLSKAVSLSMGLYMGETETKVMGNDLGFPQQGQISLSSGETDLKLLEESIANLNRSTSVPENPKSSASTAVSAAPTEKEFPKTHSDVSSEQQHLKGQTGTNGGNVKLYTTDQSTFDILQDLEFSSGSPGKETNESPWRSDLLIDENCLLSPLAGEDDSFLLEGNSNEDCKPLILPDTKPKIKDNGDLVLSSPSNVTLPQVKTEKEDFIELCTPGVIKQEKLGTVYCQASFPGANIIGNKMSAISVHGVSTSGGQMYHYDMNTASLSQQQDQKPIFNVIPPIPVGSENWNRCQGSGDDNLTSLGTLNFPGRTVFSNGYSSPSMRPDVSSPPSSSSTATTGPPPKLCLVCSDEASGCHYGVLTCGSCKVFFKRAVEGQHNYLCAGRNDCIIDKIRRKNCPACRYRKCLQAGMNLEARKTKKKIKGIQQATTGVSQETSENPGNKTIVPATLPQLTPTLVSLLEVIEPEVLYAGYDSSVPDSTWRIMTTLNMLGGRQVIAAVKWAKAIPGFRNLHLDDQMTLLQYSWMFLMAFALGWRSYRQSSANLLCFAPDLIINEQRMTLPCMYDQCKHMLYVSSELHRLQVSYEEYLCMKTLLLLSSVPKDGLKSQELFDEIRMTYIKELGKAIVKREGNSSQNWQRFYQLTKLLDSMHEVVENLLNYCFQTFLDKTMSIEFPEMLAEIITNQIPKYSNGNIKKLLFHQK
Thyroid hormone receptor beta (Homo sapiens), sequence (P10828 whole entry, looked up): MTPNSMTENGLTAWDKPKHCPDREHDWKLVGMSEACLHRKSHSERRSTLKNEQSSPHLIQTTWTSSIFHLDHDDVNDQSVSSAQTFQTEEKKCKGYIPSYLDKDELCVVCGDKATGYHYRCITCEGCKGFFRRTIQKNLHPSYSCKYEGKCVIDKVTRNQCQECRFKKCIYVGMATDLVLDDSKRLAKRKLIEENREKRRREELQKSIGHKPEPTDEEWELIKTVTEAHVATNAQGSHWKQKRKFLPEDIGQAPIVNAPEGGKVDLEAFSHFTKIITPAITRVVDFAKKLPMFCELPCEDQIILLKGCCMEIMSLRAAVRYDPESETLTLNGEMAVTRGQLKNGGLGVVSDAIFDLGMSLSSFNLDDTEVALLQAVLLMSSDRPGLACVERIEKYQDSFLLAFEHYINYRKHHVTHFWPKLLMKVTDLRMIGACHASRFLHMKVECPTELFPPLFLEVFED
Bile acid receptor (Homo sapiens), sequence (Q96RI1 whole entry, looked up): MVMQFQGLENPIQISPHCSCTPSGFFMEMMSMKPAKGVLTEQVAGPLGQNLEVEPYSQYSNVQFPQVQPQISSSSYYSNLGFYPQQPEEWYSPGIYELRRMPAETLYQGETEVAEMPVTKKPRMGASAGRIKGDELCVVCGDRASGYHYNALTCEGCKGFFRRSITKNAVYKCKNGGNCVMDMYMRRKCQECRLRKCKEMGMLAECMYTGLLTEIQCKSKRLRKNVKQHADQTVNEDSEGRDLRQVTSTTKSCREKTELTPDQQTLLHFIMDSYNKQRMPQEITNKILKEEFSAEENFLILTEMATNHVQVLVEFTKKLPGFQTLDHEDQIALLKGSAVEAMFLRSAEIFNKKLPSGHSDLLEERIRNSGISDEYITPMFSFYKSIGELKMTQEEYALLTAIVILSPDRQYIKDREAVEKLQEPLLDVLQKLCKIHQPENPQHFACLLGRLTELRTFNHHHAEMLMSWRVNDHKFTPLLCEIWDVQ
Estrogen receptor (Homo sapiens), sequence (P03372 whole entry, looked up): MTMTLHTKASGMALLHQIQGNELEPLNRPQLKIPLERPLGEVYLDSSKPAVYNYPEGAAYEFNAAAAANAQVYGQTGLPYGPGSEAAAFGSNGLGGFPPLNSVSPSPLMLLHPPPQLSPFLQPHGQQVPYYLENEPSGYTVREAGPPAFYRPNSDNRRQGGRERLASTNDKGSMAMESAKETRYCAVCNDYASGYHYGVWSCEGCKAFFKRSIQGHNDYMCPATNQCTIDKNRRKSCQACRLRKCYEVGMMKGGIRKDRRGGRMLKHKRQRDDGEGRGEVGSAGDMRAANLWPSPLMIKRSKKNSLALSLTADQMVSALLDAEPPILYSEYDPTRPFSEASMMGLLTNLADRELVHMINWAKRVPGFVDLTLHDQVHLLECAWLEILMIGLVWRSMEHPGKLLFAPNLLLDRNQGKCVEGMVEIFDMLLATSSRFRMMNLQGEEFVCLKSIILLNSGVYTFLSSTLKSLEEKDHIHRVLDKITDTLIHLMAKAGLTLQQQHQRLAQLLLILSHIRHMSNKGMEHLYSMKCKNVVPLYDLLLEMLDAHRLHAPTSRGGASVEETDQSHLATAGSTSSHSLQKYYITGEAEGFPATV
Peroxisome proliferator-activated receptor gamma (Homo sapiens), sequence (P37231 whole entry, looked up): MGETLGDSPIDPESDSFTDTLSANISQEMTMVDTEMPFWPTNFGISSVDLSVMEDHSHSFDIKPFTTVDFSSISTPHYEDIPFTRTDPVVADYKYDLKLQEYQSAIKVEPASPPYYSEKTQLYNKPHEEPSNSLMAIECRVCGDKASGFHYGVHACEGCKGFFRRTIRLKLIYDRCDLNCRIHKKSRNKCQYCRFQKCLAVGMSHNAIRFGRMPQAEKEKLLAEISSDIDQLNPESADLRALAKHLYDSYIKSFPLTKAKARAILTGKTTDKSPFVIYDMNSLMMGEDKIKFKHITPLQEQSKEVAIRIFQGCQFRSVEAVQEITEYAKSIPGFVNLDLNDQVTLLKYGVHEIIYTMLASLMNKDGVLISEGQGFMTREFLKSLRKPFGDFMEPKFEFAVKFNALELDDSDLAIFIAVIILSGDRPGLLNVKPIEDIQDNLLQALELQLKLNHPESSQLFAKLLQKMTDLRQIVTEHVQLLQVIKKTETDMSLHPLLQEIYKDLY
Peroxisome proliferator-activated receptor delta (Homo sapiens), sequence (Q03181 whole entry, looked up): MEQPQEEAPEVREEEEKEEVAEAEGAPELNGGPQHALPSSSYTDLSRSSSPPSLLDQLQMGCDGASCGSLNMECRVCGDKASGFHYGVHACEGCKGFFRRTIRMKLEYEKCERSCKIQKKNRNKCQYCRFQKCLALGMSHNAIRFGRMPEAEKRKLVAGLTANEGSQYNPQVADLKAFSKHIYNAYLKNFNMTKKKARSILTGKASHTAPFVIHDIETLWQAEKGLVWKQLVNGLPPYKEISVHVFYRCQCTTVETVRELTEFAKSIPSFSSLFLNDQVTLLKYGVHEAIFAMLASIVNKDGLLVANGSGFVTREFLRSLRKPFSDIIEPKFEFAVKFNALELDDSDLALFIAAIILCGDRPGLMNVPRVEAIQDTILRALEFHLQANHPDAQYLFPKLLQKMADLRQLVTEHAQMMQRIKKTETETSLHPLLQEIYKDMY

ClCCOCCCl
5.43%: max response [10]
inactive: outcome [1] | outcome [2] | Potency [3] | Potency [4] | Potency [5] | outcome [6] | activation [7] 0.183% | outcome [8] | outcome [9] | outcome [11] | activity change % (negative = inhibition) [12] 0.0195% | Potency [13] | activation [14] -1.88% | activation [15] -0.467% | Potency [16]

C=CC(=O)OCC(CC)CCCC (stereo not given)
10.4% and 11.2%: max response [10]
inactive: outcome [1] | outcome [2] | Potency [3] | Potency [17] | Potency [4] | Potency [5] | activation [7] -0.1% and -12.6% | outcome [8] | outcome [9] | Potency [18] | activity change % (negative = inhibition) [12] -10.5% and 4.22% | Potency [13] | activation [14] 0.81% and 5.58% | activation [15] -0.0286% and 0.831% | Potency [19] | Potency [16]

Cc1ccc(N=C=O)cc1N=C=O
inactive: outcome [2] | Potency [3] | Potency [17] | Potency [4] | Potency [5] | activation [7] 4.9% and -2.62% | outcome [8] | Potency [18] | activity change % (negative = inhibition) [12] -8.5% | Potency [13] | activation [14] -2.11% and -1.5% | activation [15] 0.173% and 0.839%

BrCCc1ccccc1
-20.6%: max response [10]
inactive: outcome [1] | outcome [2] | Potency [3] | Potency [4] | outcome [8] | outcome [9] | activity change % (negative = inhibition) [12] -8.86% | Potency [13] | activation [14] -5.87% | activation [15] -1.06% | Potency [19] | Potency [16]

CC(C)(Cl)[N+](=O)[O-]
inactive: outcome [1] | Potency [3] | Potency [17] | Potency [5] | outcome [6] | activation [7] -3.18% | outcome [9] | Potency [18] | activity change % (negative = inhibition) [12] 9.2% | Potency [13] | activation [14] 3.96% | activation [15] -0.598% | Potency [19] | Potency [16]

Nc1ccc2ccccc2c1
inactive: outcome [1] | Potency [3] | Potency [17] | Potency [4] | Potency [5] | Potency [20] | activation [14] 0.265% | Potency [19] | Potency [16]

Oc1cccc(Cl)c1Cl
inactive: outcome [1] | outcome [2] | Potency [3] | Potency [17] | Potency [4] | Potency [5] | Potency [20] | activation [7] -0.403% | outcome [8] | outcome [9] | Potency [18] | activity change % (negative = inhibition) [12] 9.41% | activation [14] 0.548% | Potency [19] | Potency [16]

O=C(O)C(Cl)Br (stereo not given)
33.1%: max response [10]
active: Potency [13] 33.5 µM
inactive: Potency [3] | Potency [17] | Potency [5] | outcome [6] | activation [7] 5.56% | outcome [9] | outcome [11] | activity change % (negative = inhibition) [12] 7.08% | activation [14] 0.485% | activation [15] 0.434% | Potency [19] | Potency [16]

Clc1cccc(Cl)c1Cl
-24.3%: max response [10]
inactive: outcome [2] | Potency [3] | Potency [17] | Potency [4] | activation [7] -0.532% | outcome [8] | outcome [9] | outcome [11] | Potency [18] | Potency [13] | activation [15] -0.304% and 0.362% | Potency [19] | Potency [16]

N#C/C(N)=C(/N)C#N
inactive: outcome [1] | outcome [2] | Potency [17] | Potency [4] | Potency [5] | Potency [20] | activation [7] -0.556% | outcome [8] | outcome [9] | Potency [18] | activity change % (negative = inhibition) [12] -2.94% | activation [15] -1.05% | Potency [19] | Potency [16]

COC(=O)Nc1nc2ccccc2[nH]1
-45%: max response [10]
inactive: Potency [3] | Potency [17] | Potency [5] | activation [7] -11.7% | outcome [11] | Potency [18] | activity change % (negative = inhibition) [12] -22.5% and -22.8% | Potency [19] | Potency [16]
active: Potency [13] 61.1 µM | Potency [14] 10 µM and 12.6 µM

From PubChem BioAssay (NCATS)
